What was measured:
Test in all cases: log2 ratio of Biotin-Ahx-Ub-VS probe labelling (fragment/DMSO); higher = less target engagement (more negative = stronger competition), active = hit call of the paper (q ≤ 0.05, log2 ratio ≤ -1)
Details in all cases: compound concentration: 200 uM; treatment time: 3 h
[1] = target: USP34 (UniProt Q70CQ2)
How it was run: (§1)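 Labelled DUBs from HEK293T lysate were NeutrAvidin-enriched, digested with LysC and trypsin, and run by diaPASEF LC-MS/MS. Before that, each 495 µg sample in Tris/CHAPS/IGEPAL buffer with protease inhibitors was treated in triplicate with fragment at 200 µM or vehicle for 3 h, then with Biotin-Ahx-Ub-VS at 0.5 µM final for 1 h. Values are average log2 ratios of fragment over vehicle by unpaired t-test, based on global-median-normalised Spectronaut label-free quantities from proteins with ≥2 unique peptides.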

[2] = target: T1, USP36 (UniProt Q9P275)
T1 sequence (whole entry): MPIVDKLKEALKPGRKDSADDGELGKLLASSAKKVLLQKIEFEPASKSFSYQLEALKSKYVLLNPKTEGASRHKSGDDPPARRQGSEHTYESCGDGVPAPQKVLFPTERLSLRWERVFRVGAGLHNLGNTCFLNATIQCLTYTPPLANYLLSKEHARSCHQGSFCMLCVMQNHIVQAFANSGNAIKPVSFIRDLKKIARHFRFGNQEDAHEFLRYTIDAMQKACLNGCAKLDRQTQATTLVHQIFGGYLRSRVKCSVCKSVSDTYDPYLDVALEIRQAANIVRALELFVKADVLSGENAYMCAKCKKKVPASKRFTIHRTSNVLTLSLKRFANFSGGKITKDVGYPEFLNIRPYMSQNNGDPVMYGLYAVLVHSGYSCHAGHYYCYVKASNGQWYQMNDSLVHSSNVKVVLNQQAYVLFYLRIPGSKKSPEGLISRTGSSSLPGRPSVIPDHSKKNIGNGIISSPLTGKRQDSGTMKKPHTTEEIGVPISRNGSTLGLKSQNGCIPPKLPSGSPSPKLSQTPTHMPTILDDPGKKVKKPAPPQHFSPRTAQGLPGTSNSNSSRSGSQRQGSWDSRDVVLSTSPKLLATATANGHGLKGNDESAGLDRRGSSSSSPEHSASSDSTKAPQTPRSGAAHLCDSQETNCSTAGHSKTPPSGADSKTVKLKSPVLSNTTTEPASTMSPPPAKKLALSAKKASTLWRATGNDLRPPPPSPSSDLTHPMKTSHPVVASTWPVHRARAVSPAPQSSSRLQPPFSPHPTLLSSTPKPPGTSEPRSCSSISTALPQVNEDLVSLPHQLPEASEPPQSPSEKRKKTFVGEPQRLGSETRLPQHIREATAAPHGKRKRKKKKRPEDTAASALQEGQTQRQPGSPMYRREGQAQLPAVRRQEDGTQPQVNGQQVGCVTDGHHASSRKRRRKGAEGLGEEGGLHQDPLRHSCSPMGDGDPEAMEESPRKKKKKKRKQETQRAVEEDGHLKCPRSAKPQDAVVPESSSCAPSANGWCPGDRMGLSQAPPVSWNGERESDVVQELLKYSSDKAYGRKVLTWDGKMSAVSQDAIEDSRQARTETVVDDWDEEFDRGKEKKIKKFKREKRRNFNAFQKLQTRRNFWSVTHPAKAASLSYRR
How it was run: as §1

[3] = target: T2, USP38 (UniProt Q8NB14)
T2 sequence (whole entry): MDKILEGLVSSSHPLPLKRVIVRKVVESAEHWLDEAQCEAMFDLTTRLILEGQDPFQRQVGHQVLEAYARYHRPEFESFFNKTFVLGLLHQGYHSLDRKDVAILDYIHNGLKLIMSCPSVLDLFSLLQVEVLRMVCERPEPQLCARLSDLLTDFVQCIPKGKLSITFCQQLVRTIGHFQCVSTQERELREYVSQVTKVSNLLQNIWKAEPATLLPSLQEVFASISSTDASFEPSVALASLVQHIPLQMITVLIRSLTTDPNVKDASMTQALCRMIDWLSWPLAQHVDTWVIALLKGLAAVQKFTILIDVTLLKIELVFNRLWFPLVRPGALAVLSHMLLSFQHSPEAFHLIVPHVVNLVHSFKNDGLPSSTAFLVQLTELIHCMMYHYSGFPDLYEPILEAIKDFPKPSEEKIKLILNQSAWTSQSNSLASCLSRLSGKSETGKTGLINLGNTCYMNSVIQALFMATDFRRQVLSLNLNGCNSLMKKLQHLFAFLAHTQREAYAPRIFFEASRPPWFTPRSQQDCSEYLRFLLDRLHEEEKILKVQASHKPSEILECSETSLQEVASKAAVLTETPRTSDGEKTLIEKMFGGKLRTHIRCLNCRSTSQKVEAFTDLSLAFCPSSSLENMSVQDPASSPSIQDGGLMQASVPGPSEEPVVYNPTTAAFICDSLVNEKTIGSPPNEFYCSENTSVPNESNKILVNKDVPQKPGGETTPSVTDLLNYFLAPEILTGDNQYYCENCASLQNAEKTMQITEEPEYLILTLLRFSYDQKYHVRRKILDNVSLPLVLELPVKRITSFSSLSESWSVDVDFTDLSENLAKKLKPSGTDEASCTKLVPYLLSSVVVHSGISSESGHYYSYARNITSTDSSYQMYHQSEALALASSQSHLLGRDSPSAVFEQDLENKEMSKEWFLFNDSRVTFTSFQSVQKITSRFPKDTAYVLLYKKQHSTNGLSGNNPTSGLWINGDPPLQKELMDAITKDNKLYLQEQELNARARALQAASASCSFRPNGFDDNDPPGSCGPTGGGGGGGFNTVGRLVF
How it was run: as §1

[4] = target: T3, USP39 (UniProt Q53GS9)
T3 sequence (whole entry): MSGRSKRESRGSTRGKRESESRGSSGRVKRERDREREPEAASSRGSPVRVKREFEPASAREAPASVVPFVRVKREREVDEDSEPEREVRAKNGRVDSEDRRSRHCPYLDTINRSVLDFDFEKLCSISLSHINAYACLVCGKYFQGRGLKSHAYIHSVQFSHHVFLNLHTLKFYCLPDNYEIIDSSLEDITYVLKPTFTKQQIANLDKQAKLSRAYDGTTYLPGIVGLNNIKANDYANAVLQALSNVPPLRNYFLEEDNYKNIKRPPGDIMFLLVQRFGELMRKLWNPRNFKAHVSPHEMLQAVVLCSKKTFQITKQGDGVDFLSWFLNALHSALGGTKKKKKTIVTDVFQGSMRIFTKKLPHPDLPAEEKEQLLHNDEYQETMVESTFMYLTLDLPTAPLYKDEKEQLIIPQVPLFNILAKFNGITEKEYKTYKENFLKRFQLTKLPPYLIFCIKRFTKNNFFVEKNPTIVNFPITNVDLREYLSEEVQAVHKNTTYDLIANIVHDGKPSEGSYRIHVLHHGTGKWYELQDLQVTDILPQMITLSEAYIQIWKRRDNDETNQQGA
How it was run: as §1

[5] = target: T4, USP4 (UniProt Q13107)
T4 sequence (whole entry): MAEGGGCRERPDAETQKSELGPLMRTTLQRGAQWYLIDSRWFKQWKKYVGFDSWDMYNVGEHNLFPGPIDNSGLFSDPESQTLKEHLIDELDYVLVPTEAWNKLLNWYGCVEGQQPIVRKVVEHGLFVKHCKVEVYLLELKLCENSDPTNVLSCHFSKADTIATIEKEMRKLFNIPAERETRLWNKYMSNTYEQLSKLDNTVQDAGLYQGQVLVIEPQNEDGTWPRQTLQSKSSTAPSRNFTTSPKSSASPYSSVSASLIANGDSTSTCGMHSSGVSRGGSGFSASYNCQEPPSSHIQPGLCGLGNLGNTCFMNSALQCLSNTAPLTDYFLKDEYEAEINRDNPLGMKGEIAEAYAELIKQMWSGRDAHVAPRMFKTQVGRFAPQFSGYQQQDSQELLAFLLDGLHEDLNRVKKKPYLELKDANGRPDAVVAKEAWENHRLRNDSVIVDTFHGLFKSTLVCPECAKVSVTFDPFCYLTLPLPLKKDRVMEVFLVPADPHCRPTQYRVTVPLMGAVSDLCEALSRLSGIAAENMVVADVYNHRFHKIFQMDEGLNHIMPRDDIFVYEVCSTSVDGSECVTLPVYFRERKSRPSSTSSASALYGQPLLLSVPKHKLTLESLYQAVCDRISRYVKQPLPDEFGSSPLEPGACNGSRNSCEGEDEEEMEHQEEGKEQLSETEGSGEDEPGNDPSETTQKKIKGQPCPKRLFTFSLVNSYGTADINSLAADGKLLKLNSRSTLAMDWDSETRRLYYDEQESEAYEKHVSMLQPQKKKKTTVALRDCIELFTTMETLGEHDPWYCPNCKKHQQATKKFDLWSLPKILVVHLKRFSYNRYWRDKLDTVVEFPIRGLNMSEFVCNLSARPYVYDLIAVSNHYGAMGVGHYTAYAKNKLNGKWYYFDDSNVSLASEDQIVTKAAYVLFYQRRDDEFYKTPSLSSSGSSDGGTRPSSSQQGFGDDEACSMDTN
How it was run: as §1

Measured: log2 ratio of Biotin-Ahx-Ub-VS probe labelling

USP34, sequence (Q70CQ2 whole entry, the tested form may be a part): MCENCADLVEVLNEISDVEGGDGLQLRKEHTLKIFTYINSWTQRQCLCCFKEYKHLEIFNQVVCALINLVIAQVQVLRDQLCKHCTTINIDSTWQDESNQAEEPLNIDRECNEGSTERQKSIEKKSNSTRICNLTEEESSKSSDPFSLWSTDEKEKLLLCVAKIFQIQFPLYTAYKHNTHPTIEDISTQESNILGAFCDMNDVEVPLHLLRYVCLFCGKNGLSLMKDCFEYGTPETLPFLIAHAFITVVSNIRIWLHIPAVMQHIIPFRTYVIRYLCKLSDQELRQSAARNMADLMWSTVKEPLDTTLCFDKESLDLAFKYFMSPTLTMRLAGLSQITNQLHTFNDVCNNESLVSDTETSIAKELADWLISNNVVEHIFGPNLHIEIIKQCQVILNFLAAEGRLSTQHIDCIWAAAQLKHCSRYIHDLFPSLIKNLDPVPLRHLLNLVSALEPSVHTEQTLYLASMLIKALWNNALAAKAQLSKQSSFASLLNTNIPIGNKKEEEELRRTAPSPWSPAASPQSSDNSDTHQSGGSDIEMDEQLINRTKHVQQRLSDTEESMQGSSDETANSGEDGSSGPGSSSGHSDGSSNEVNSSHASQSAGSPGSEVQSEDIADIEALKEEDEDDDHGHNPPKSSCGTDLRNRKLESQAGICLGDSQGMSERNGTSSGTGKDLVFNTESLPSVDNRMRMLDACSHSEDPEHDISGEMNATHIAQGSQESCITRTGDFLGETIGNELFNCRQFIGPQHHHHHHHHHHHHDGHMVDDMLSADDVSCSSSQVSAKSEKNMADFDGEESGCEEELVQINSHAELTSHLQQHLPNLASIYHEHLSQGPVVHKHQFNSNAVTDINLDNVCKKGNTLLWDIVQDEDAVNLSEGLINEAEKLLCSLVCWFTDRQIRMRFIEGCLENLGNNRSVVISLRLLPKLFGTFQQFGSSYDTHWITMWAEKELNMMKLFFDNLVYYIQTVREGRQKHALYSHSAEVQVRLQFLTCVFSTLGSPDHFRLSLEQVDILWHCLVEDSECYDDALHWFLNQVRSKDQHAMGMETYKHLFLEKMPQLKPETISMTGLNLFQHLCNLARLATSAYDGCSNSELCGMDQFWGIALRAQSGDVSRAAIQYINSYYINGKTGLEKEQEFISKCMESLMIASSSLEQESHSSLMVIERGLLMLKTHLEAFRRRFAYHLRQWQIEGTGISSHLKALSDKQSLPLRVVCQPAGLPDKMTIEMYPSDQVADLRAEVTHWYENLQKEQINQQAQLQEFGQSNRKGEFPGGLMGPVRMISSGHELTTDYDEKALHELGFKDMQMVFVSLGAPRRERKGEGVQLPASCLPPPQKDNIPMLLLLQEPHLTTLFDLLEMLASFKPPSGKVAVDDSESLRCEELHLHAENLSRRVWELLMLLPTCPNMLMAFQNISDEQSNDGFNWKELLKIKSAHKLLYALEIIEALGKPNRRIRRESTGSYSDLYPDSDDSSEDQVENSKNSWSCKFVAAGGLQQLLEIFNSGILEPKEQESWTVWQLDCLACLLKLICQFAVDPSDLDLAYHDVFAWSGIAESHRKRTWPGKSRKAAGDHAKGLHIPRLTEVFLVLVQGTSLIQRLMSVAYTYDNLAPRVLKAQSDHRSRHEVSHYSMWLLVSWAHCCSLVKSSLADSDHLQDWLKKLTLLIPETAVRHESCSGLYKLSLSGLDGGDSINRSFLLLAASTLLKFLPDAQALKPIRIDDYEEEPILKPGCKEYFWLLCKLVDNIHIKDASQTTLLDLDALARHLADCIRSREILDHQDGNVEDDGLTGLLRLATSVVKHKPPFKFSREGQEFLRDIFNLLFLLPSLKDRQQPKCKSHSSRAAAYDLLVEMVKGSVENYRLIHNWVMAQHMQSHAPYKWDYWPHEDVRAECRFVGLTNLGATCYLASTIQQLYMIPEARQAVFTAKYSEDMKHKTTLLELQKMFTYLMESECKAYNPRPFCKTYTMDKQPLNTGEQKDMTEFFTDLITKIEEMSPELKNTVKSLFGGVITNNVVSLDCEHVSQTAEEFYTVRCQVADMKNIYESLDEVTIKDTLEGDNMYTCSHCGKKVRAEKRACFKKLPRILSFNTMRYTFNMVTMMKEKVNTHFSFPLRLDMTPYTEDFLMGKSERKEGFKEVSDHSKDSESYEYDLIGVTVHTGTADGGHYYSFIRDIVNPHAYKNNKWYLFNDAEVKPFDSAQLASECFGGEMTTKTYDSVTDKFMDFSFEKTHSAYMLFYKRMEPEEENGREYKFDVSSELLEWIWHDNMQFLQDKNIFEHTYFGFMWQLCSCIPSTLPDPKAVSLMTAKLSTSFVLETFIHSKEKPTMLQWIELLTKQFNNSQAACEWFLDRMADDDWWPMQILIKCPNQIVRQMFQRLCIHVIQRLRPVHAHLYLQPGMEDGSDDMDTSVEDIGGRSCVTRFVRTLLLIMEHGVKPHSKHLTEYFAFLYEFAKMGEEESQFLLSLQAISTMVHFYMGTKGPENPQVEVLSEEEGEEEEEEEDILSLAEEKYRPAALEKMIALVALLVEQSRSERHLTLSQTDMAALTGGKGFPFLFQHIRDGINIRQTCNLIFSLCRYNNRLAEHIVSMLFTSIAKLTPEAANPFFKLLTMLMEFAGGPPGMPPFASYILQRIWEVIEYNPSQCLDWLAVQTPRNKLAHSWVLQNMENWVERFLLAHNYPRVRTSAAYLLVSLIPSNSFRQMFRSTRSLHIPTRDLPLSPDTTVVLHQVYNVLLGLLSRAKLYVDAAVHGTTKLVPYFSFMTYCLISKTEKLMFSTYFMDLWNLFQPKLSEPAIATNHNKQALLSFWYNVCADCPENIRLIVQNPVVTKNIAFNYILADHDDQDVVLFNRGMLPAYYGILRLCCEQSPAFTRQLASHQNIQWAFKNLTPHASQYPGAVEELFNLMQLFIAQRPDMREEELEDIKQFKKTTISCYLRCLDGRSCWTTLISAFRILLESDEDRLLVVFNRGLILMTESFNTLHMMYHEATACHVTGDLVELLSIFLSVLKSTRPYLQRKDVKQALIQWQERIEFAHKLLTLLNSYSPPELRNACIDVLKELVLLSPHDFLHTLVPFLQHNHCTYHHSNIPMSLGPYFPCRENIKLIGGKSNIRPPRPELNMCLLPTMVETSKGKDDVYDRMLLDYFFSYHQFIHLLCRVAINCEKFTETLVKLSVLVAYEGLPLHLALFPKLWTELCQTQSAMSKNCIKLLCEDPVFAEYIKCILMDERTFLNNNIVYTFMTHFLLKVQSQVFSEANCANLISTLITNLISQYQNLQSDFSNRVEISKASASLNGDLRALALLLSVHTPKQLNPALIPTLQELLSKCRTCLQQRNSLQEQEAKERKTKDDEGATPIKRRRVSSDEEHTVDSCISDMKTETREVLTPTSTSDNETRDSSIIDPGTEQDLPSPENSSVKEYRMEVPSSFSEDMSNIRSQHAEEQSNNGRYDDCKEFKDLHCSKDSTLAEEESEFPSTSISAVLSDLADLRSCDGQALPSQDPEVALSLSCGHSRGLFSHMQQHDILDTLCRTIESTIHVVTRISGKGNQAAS

O=C(CCl)N1CCCN(C(=O)c2ccc(Cl)cc2)CC1
inactive: [1] -0.425 | [2] 0.0741 | [3] -0.22 | [4] -0.317 | [5] -0.259
